High-throughput results as filed in PubChem BioAssay.
E coli growth-1 = bacterial growth inhibition, counter-screen for AddAB inhibitors; inhibition, % at 11.9 µM; AID 449728; E. coli V3065 growth, OD600 absorbance, 18 h; actives 0.27% (n = 330,000);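 active = inhibition above the campaign's mean inhibition across all tested compounds plus 3 SD, cut at about 9.9% in these data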;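 note: uninfected addAB+ strain grown without phage in ampicillin broth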
Tat export inh = blocks Tat-dependent protein export in E. coli. E. coli MC4100 TorA-mCherry Tat export, fluorescence. inhibition, % at 10 µM. actives 0.036% (n = 340,000). AID 488895;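 active = mean replicate inhibition at least 50% and at least half of replicates individually reaching 50%; inconclusive = only one of the two criteria met; inactive = neither criterion met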;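 note: exported cargo escapes ClpAP degradation while cytoplasmic cargo is degraded and loses fluorescence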
AddAB inh = less growth of phage-infected E. coli with AddAB; E. coli expressing H. pylori AddAB, absorbance growth; actives 0.29% (n = 330,000); inhibition, % at 11.9 µM; in the data active = inhibition above about 12%
phage Ecoli inh = E. coli growth loss with phage present; growth absorbance; inhibition, % at 11.9 µM; actives 0.26% (n = 360,000); in the data active = inhibition above about 11%
E coli growth-2 = inhibitors of Escherichia coli growth. actives 0.21% (n = 330,000). OD600, 23 h; stronger effect = lower value. AID 1053175. OD600 absorbance (concentration not given with the values);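 active = OD600 absorbance below the run mean of sample wells minus 3.6 SD, in any replicate, cut at about 0.56 in these data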
RecBCD conf = growth loss of phage-infected V66 E. coli, RecBCD confirmation screen | inhibition, % at 11.9 µM | shares compounds with phage Ecoli inh | actives 45% (n = 890) | AID 651982 | E. coli V66 + T4 2- phage, growth OD;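 active = mean inhibition over triplicates exceeding the hit threshold derived in the original primary screen, cut at about 11% in these data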
Ecoli viability = inhibits E. coli viability, flagging RecBCD hits as nonselective. shares compounds with phage Ecoli inh. absorbance (OD) growth. inhibition, % at 11.9 µM. actives 29% (n = 890). AID 651983; in the data active = inhibition above about 20%;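 note: E. coli strain V66 grown with compound alone and no phage infection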
AddAB counter = growth loss of phage-infected AddAB E. coli, RecBCD counter-screen; shares compounds with phage Ecoli inh; E. coli expressing H. pylori AddAB + T4 phage, OD growth; gene 2 mutant T4, recBCD-deleted host; inhibition, % at 11.9 µM; actives 45% (n = 890); AID 651984;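 active = mean inhibition above the solvent-only control wells' mean plus 3 SD, cut at about 22% in these data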;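 note: higher means less bacterial growth from phage killing when AddAB is blocked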
Each line names hits and unclear results; the compound was inactive in the other large screens (follow-up assays come after a bar, where shown). Hits are enriched below; roughly 0.5% of the tested compounds scored in any of these assays.

COc1ccc(C(=O)Nc2ccc(S(=O)(=O)N3CCOCC3)cc2)cc1	phage Ecoli inh 12.4 (no result: Tat export inh) | RecBCD conf inactive | Ecoli viability inactive | AddAB counter inactive
Cc1ccc(NC(=O)Nc2ccc(F)cc2)cc1Cl	phage Ecoli inh 11.6 | RecBCD conf inactive | Ecoli viability inactive | AddAB counter inactive
CCOc1ccc(CCN2C(=O)C(=O)N(C(CCCN(C)Cc3ccccc3)CNCc3ccccc3)CC2C(C)C)cc1 (configuration not stated)	none (no result: E coli growth-1, Tat export inh, AddAB inh, phage Ecoli inh)
CCC(=O)NC(c1ccc(C)cc1)c1cc([N+](=O)[O-])c2cccnc2c1O (configuration not stated)	none
Cc1ccc(CN2CC(=O)N3C4c5cc(Cl)ccc5OCC4C(c4ccccc4)[C@]3(C)C2=O)cc1 (some centres not stated)	none (no result: E coli growth-1, Tat export inh, AddAB inh, phage Ecoli inh)
Cc1ccc(NC(=S)NC(NC(=O)c2ccco2)C(Cl)(Cl)Cl)cc1 (configuration not stated)	E coli growth-1 11, phage Ecoli inh 14 | RecBCD conf inactive | Ecoli viability inactive | AddAB counter inactive
CCc1ccc(NC(=S)Nc2ccc(S(=O)(=O)Nc3ncccn3)cc2)cc1	phage Ecoli inh 12 | RecBCD conf inactive | Ecoli viability inactive | AddAB counter inactive
CCN(CC)c1ccc2cc(-c3nc4ccccc4[nH]3)c(=O)oc2c1	none (no result: phage Ecoli inh)
CC(C)(C)C1C=C(C(=O)N2CCOCC2)OC(OCCCCO)C1 (configuration not stated)	none (no result: E coli growth-1, Tat export inh, AddAB inh, phage Ecoli inh)
C[n+]1ccn(CC(=O)c2cccs2)c1	none
C#CCOCCOCCOCCNc1nc(N2CCN(C(=O)C(Cc3ccc(O)cc3)n3cc(C(N)C(C)CC)nn3)CC2)nc(N2CCN(C(=O)C(C(C)CC)n3cc(C(N)CC(C)C)nn3)CC2)n1 (configuration not stated)	none (no result: E coli growth-1, Tat export inh, AddAB inh, phage Ecoli inh)
C/C(=N\Nc1ccc([N+](=O)[O-])cc1)c1ccc(C#N)cc1	none (no result: E coli growth-2)
COC(=O)c1ccc(C23CC4(C2)C(CN(Cc2cccnc2)C4c2ccccc2)C3c2ccccc2)cc1 (configuration not stated)	none (no result: E coli growth-1, Tat export inh, AddAB inh, phage Ecoli inh)
COc1ccccc1N1CCN(Cc2cc(Br)c(O)c3ncccc23)CC1	E coli growth-1 12, phage Ecoli inh 12 | RecBCD conf inactive | Ecoli viability inactive | AddAB counter inactive
CCN(CC)c1ccc2cc(-c3nc4ccccc4n3C)c(=O)oc2c1	phage Ecoli inh 99 | RecBCD conf 80 | Ecoli viability 71 | AddAB counter 93
Cn1nnnc1SCC1=C(C(=O)O)N2C(=O)[C@@H](NC(=O)[C@H](O)c3ccccc3)[C@H]2SC1	none (no result: phage Ecoli inh, E coli growth-2)
O=C1CC(c2nc3ccccc3[nH]2)CN1c1cccc(C(F)(F)F)c1 (configuration not stated)	phage Ecoli inh 27 | RecBCD conf inactive | Ecoli viability inactive | AddAB counter inactive
CC(=O)OC1C2C(CC(C)C3CCC(=O)[C@]31C)OC(=O)C2C (some centres not stated)	none (no result: E coli growth-1, Tat export inh, AddAB inh, phage Ecoli inh)
CN(CC(=O)Nc1cccc(F)c1)C(=O)CC1CCCCC1	phage Ecoli inh 11 | RecBCD conf inactive | Ecoli viability inactive | AddAB counter inactive
N#Cc1c(Nc2ccccc2)[n+]([O-])c2ccc(Cl)cc2[n+]1[O-]	phage Ecoli inh 13 (no result: E coli growth-1, AddAB inh, E coli growth-2) | RecBCD conf 16 | Ecoli viability inactive | AddAB counter 49
c1cc(-c2ccsc2)n2ccnc2c1	phage Ecoli inh 10.9 (no result: E coli growth-1, Tat export inh, AddAB inh, E coli growth-2) | RecBCD conf inactive | Ecoli viability inactive | AddAB counter inactive
COC(=O)c1ccc(NC(=O)Nc2ccc([N+](=O)[O-])cc2)cc1	phage Ecoli inh 13.7, E coli growth-2 0.425 | RecBCD conf inactive | Ecoli viability inactive | AddAB counter inactive
O=S(=O)(Nc1ncccn1)c1ccccc1	none
COC(=O)c1ccc(NC(=O)Nc2ccc(F)c(Cl)c2)cc1	E coli growth-1 10.1, phage Ecoli inh 11.8 | RecBCD conf inactive | Ecoli viability inactive | AddAB counter inactive
Cc1ccc(S(=O)(=O)N2CCOCC2)cc1NC(=O)CNCc1ccc(Cl)cc1Cl	phage Ecoli inh 12 | RecBCD conf inactive | Ecoli viability inactive | AddAB counter inactive
COc1cccc(NC(=S)Nc2ccc(F)cc2)c1	none
O=S(=O)(Oc1ccccc1)c1cccnc1	phage Ecoli inh 100.7 | RecBCD conf inactive | Ecoli viability inactive | AddAB counter inactive
Cc1noc(C)c1COC(=O)c1cc(S(=O)(=O)N2CCOCC2)ccc1Cl	none
